KDM5B inh: inhibitors of human KDM5B histone demethylase. Q9UGL1. KDM5B demethylase, FDH-coupled NADH fluorescence (FDH is formaldehyde dehydrogenase). Potency, µM (doses to about 57.7 µM), hits mostly inhibitors. hit rate 2.6% among 220,000. AID 1347165; further: potency means the concentration at half of the fitted maximal effect; 0% is about no effect; nearly all actives have a fitted effect of over 70% in size
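Here, H3K4me3 peptide (12.5 µM in substrate mix) is demethylated by KDM5BΔAP, 200 nM final, after 10 min compound exposure. Formaldehyde product is coupled through FDH (0.25 U/mL in mix) to NADH fluorescence; 30-min ΔRFU feeds dose-response curves.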
IP6K1 inh: IP6K1 kinase inhibition | IP6K1 kinase, ADP-Glo luminescence, 2 h; hits give low values | activity change, % (series mostly up to about 58 µM) | hit rate 0.81% among 140,000; in the data active means activity change below about -25%; further: on the % scale 0 is the no-effect control and ±100 the full control effect
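ADP-Glo luminescence measures ADP made by human IP6K1 during a 2 h RT reaction with ATP/IP6 (mix at 1.3 mM/130 uM); top library doses 57.5 and 19.1 uM final.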
IP6K1 inh cnf: human IP6K1 inhibition, confirmatory | Potency, µM (highest dose often 49 µM), for inactives: top-dose activity change, negative = inhibition, usual class: inhibitors | shares compounds with IP6K1 inh | hit rate 13% among 1,200 | recombinant IP6K1 kinase, ADP-Glo luminescence, 2 h; further: potency means the concentration at half of the fitted maximal effect; on the % scale 0 is the no-effect control and ±100 the full control effect; nearly all actives have a fitted effect of over 65% in size
The depositor's hits bear a star; ! = not confirmed by another sample. This is a sample that favours compounds with a hit; in the whole collection about 2.7% have one here. Unless noted, the call rests on the fitted dose curve; in most records, active means well fitted inhibition curve with a large enough effect; inconclusive means small, poorly fitted or top-dose-only effect; inactive means no such curve, though single readings can be large or run the other way.

For COc1ccc2c(c1OC)CN1CCc3cc4c(cc3C1C2)OCO4 (configuration not stated) the results were IP6K1 inh 14.
Cc1nc(-c2ccc(C(F)(F)F)cc2)cc([C@H]2CN3CC[C@H]2C[C@@H]3CNC(=O)CCC(=O)O)n1 was read as KDM5B inh inactive and IP6K1 inh 5.
`COCC(=O)NC[C@H]1C[C@@H]2CCN1C[C@@H]2c1cc(-c2ccccc2Br)nc(C)n1` gave KDM5B inh inactive and IP6K1 inh -4.
COc1cc2c(cc1-c1ccc(O)c(F)c1)NC(=O)C21CCN(C(C)=O)CC1 was read as KDM5B inh inconclusive and IP6K1 inh -10.
`COc1cc2c(cc1OC1CCCC1)NC(=O)C21CCN(C(=O)c2cccc(C#N)c2)CC1` gave KDM5B inh inactive and IP6K1 inh -4.
CC(=O)[O][Hg][c]1ccccc1 was read as IP6K1 inh -61* and IP6K1 inh cnf 0.65µM*.
`COc1cc(NC(=O)OC[C@H]2C[C@@H]3CCN2C[C@@H]3c2cc(-c3ccc(N(C)C)cc3)nc(C)n2)cc(OC)c1` gave KDM5B inh inactive and IP6K1 inh -11.
CC[n+]1c(-c2ccccc2)c2cc(N)ccc2c2ccc(N)cc21 was read as IP6K1 inh -52* and IP6K1 inh cnf inconclusive.
Screening COc1ccc(NC(=O)OC[C@H]2C[C@@H]3CCN2C[C@@H]3c2cc(-c3ccc(N(C)C)cc3)nc(C)n2)cc1 returned KDM5B inh inactive and IP6K1 inh 12.
`COC1CC(OC2CCC3(C=O)C(CCC4C3CCC3(C)C(C5=CC(=O)OC5)CCC43O)C2)OC(C)C1O` (configuration not stated) gave IP6K1 inh 14.
Cn1cccc1CN1CCC2(CC1)C(=O)Nc1ccccc12 was read as KDM5B inh inconclusive and IP6K1 inh -14.
Screening COc1cc2c(cc1Oc1ccccc1)NC(=O)C21CCN(c2ncccn2)CC1 returned KDM5B inh inconclusive and IP6K1 inh -14.
O=C(Nc1cccc(C(F)(F)F)c1)OC[C@H]1C[C@@H]2CCN1C[C@@H]2c1cc(C2CCCC2)nc(-c2ccncc2)n1 was read as KDM5B inh inactive and IP6K1 inh 10.
`CCN1CCCN(C(=O)COc2ccccc2)CC12CCOCC2` gave IP6K1 inh -10.
For O=c1cccc2n1CC1CC2CN(Cc2cc3n(n2)CCNC3)C1 (configuration not stated) the results were KDM5B inh inconclusive and IP6K1 inh -7.
For C[C@H](N)C(=O)c1ccccc1 the results were IP6K1 inh 0.
COc1ccc2c(c[n+](C)c3c4cc5c(cc4ccc23)OCO5)c1OC was read as IP6K1 inh cnf inconclusive.
Screening COc1ccc(-n2cc(C3=CCN(CCN4CCOCC4)CC3)cn2)cc1 returned KDM5B inh inactive and IP6K1 inh 1.
`COc1cc2c(cc1OCC1CC1)NC(=O)C21CCN(c2nc(C)cnc2C)CC1` gave KDM5B inh inactive, IP6K1 inh -32* and IP6K1 inh cnf -19%.
Screening O=C1OC(c2ccc(O)c(S(=O)(=O)O)c2)(c2ccc(O)c(S(=O)(=O)O)c2)c2c(Br)c(Br)c(Br)c(Br)c21 returned IP6K1 inh -65* and IP6K1 inh cnf 21µM*.
Screening CCCCCC(=O)N1C[C@H](C(=O)OCC)[C@H]2c3ccccc3N(CC3CC3)C(=O)[C@]21C returned IP6K1 inh -15.
For CCOC(=O)CC(SP(=S)(OC)OC)C(=O)OCC (configuration not stated) the results were IP6K1 inh -70*! and IP6K1 inh cnf 18µM*.
Screening CCc1cnc(N2CCC3(CC2)C(=O)Nc2cc(OCC4CC4)c(OC)cc23)nc1 returned KDM5B inh inconclusive and IP6K1 inh -15.
COC[C@H]1C[C@@H](NC2CCN(C)CC2)[C@H](O)[C@@H]1O was read as KDM5B inh inconclusive and IP6K1 inh 2.
For CN1CCN(C(=O)Cc2c[nH]c3ncc(-c4ccc5c(c4)OCO5)cc23)CC1 the results were KDM5B inh inconclusive, IP6K1 inh -27* and IP6K1 inh cnf inconclusive.
Screening CCCn1c(C)cnc1CCNC(=O)c1nn(C)c2ccccc12 returned KDM5B inh 25µM* and IP6K1 inh -6.
For CNC(=O)[C@@H]1[C@@H](c2ccccc2)CN2CCN(C(C)=O)C[C@H]12 the results were IP6K1 inh -5.
For COc1ccc(-c2cc([C@H]3CN4CC[C@H]3C[C@@H]4CNC(=O)C3CCCCC3)n(C)n2)cc1OC the results were KDM5B inh inactive and IP6K1 inh -8.
For CCN(CC)C(=O)[C@@H]1C=C2c3cccc4[nH]cc(c34)C[C@H]2N(C)C1 the results were IP6K1 inh -72* and IP6K1 inh cnf 2%.
For COc1cc2c(cc1OCC1CC1)NC(=O)C21CCN(c2nccs2)CC1 the results were KDM5B inh inactive and IP6K1 inh 0.
`O=C(CN1CCN(C(=O)Cc2c[nH]c3ccccc23)CC1)NC1CC1` gave KDM5B inh inactive.
Screening O=C1Nc2ccccc2C12CCN(Cc1ccc(C(F)(F)F)cc1)CC2 returned KDM5B inh inactive, IP6K1 inh -32* and IP6K1 inh cnf inconclusive.
`COc1ccc(-c2cc([C@H]3CN4CC[C@H]3C[C@@H]4CNS(=O)(=O)c3ccc(C)cc3)n(C)n2)cc1OC` gave KDM5B inh inactive and IP6K1 inh -9.
Screening NCCCN1CCN(Cc2ccccc2)CC1 returned KDM5B inh inactive.
`CCn1c(C)c(C(=O)NCc2cccnc2)c2cc(OC)ccc21` gave KDM5B inh inactive.
`COc1cc2c(cc1OCc1cccnc1)N(C(=O)Cc1cccc(Cl)c1)CC21CCN(CC(=O)O)CC1` gave KDM5B inh inactive and IP6K1 inh -6.
Screening CC[C@H]1CN2CC[C@H]1C[C@@H]2CNC(=O)Nc1ccc(C(C)(C)C)cc1 returned KDM5B inh inactive and IP6K1 inh 4.
For Cc1ccc([N+](=O)[O-])[c]2c1[O][Hg]2 the results were IP6K1 inh -83* and IP6K1 inh cnf 1µM*.
`CN1Cc2ccccc2-n2ccnc2C12CCN(C(=O)C1CCC1)CC2` gave KDM5B inh inactive and IP6K1 inh 8.
For Cc1nc(-c2cccs2)cc([C@H]2CN3CC[C@H]2C[C@@H]3CNC(=O)c2ccccc2)n1 the results were KDM5B inh inactive and IP6K1 inh 17.
For COc1ccc(C(=O)N2C[C@@H]3C[C@H](C2)c2c(-c4cccs4)ccc(=O)n2C3)cc1 the results were KDM5B inh inconclusive and IP6K1 inh -1.
Screening Cc1nc(-c2ccccc2)cc([C@H]2CN3CC[C@H]2C[C@@H]3CNC(=O)C(C)(C)C)n1 returned KDM5B inh inactive and IP6K1 inh 6.
Screening C=CC[C@]1(O)CC[C@H]2[C@@H]3CCC4=CC(=O)CCC4=C3C=C[C@@]21C returned IP6K1 inh -45* and IP6K1 inh cnf -16%.
For CCOC(=O)[C@H]1CN(C(=O)OCc2ccccc2)[C@]2(C)C(=O)N(CC3CC3)c3ccccc3[C@H]12 the results were IP6K1 inh -1.

Screens: PubChem BioAssay, National Center for Advancing Translational Sciences (NCATS)
